Data published in the supplement of paper PMC6555819.

Assays:
Assay in all cases: PBM binding z-score (relative to random genomic background probes); higher = stronger binding; sequences stand for … in GC…GCGATTGACAGCGTAGAATGAAGG
[1] = tested on: FXR:RXRa (NR concentration 270 nM, RXRa partner concentration 90 nM)
Method in brief: (§1)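 Ligand-free nuclear receptor dimers were applied to custom Agilent 4×180K protein-binding microarrays whose double-stranded probes carried direct-repeat seeds, single-nucleotide variants, half-site ablations and random human genomic background sequences in 34-nt variable regions. Incubation lasted 1 h. Binding z-scores were computed against the random background probes from regression-normalized fluorescence.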

[2] = tested on: LXRa:RXRa (NR concentration 270 nM, RXRa partner concentration 90 nM)
Method in brief: as §1

[3] = tested on: LXRa homodimer (NR concentration 270 nM)
Method in brief: as §1

[4] = tested on: LXRb:RXRa (NR concentration 270 nM, RXRa partner concentration 90 nM)
Method in brief: as §1

[5] = tested on: LXRb homodimer (NR concentration 270 nM)
Method in brief: as §1

[6] = tested on: PPARa:RXRa (NR concentration 270 nM, RXRa partner concentration 90 nM)
Method in brief: as §1

[7] = tested on: PPARg:RXRa (NR concentration 180 nM, RXRa partner concentration 90 nM)
Method in brief: as §1

[8] = tested on: PPARg:RXRa 270nM:90nM, anti-RXR (NR concentration 270 nM, RXRa partner concentration 90 nM)
Method in brief: as §1

[9] = tested on: PPARg:RXRa 30nM:10nM, anti-RXR (NR concentration 30 nM, RXRa partner concentration 10 nM)
Method in brief: as §1

[10] = tested on: PPARg:RXRa 90nM:30nM, anti-RXR (NR concentration 90 nM, RXRa partner concentration 30 nM)
Method in brief: as §1

[11] = tested on: PPARg:RXRa DBDmut IVT, anti-RXR (DBD mutation: RXRa K156A/R161A, NR concentration 270 nM, RXRa partner concentration 90 nM)
Method in brief: as §1

[12] = tested on: PPARg:RXRa IVT, anti-PPARg (NR concentration 270 nM, RXRa partner concentration 90 nM)
Method in brief: as §1

[13] = tested on: PPARg DBDmut:RXRa IVT, anti-PPARg (DBD mutation: PPARg1 K132A/R137A, NR concentration 270 nM, RXRa partner concentration 90 nM)
Method in brief: as §1

[14] = tested on: PPARg DBDmut IVT, anti-PPARg (DBD mutation: PPARg1 K132A/R137A, NR concentration 270 nM)
Method in brief: as §1

[15] = tested on: PPARg homodimer (NR concentration 180 nM)
Method in brief: as §1

[16] = tested on: PXR:RXRa (NR concentration 270 nM, RXRa partner concentration 90 nM)
Method in brief: as §1

[17] = tested on: PXR homodimer (NR concentration 270 nM)
Method in brief: as §1

[18] = tested on: RARa:RXR (NR concentration 270 nM, RXRa partner concentration 90 nM)
Method in brief: as §1

[19] = tested on: RARa homodimer (NR concentration 270 nM)
Method in brief: as §1

[20] = tested on: RARb:RXRa (NR concentration 270 nM, RXRa partner concentration 90 nM)
Method in brief: as §1

Sequence	PBM binding z-score [1]	PBM binding z-score [2]	PBM binding z-score [3]	PBM binding z-score [4]	PBM binding z-score [5]	PBM binding z-score [6]	PBM binding z-score [7]	PBM binding z-score [8]	PBM binding z-score [9]	PBM binding z-score [10]	PBM binding z-score [11]	PBM binding z-score [12]	PBM binding z-score [13]	PBM binding z-score [14]	PBM binding z-score [15]	PBM binding z-score [16]	PBM binding z-score [17]	PBM binding z-score [18]	PBM binding z-score [19]	PBM binding z-score [20]
CAAGACAGGTGAAAGGTAACTCAGTCTGGTACGC	1.04	1.14	-0.209	0.929	0.289	3.73	5.4	5.94	4.14	6.08	1.61	2.88	0.223	0.183	0.995	1.09	0.0379	1.92	0.108	1.57
AGAATGACGTTATTAAGATCAGGGAATTGCGGTC	-0.71	-0.589	-0.146	-0.6	-0.12	-0.251	0.405	0.0531	-0.0762	0.151	-0.6	-0.306	0.0629	0.222	-0.803	-0.327	-0.378	-0.472	-0.0308	-0.451
CGAACTAGGTCATCCAGGACAGTGCATACATTGA	4.36	2.32	0.87	2.15	0.0357	4.85	7.67	6.47	3.97	5.85	8.26	8.19	1.89	1.6	1.98	2.11	1.49	2.35	0.873	3.91
CAAACTTGGTCAAGAGGTCAAAGTCCGCTTCCCG	5.72	5.27	5.52	5.04	1.18	5.37	4.2	5.18	2.94	4.56	2.35	3.8	0.805	0.619	2.46	5.73	1.66	6.15	1.11	4.47
ACTTACGGGTGAACGAGGTTATAGCACGCGTATA	0.972	1.28	0.16	1.21	-0.375	2.36	1.73	1.35	0.333	0.745	2.06	2.61	0.498	1.4	0.965	1.75	0.287	2.01	0.821	1.19
GCATATAGGTAATACGAGGTGAAAGTCCGATTGT	2.16	2.66	0.407	0.883	-0.463	1.76	1.44	1.38	0.459	0.853	4.42	3.44	0.607	1.33	0.669	0.96	0.299	1.27	0.304	0.336
GCTGCTAGGGCAGGTTGGTCAGCTAACGGGTACG	-0.531	-0.752	-0.652	-1.01	-0.94	-0.594	-0.438	-0.678	-1.11	-1.1	0.814	0.109	-1.41	-2.26	-0.535	-0.732	-0.597	-0.985	-1.07	1.16
CAGCCTAGGCCAGGGCCAGTATAGGAGGAACGTT	-0.702	-1.16	-0.761	-1.14	-1.72	-0.754	0.0393	-1.36	-0.853	-1.1	-0.58	-0.938	-1.07	-1.68	-1.39	-1.04	-0.58	-0.83	-0.971	-0.0787
CGTCACAGTTCAACTAAGGTAACGTAAAGCACGC	3.5	3.37	1.17	2.07	0.36	3.14	1.61	1.49	0.576	0.859	0.343	1.09	0.467	1.1	1.58	3.88	1.47	2.28	0.677	3.1
ACTCGAAGGACAAAGGTCAGAGCTACGCCAGTGA	4.03	3.98	1.41	3.57	0.35	4.95	6.73	6.23	5.02	6.39	0.648	3.42	-0.0022	-0.263	2.57	3.58	0.743	4.28	0.861	4.7
TGAATGTGGTTATAAGATCAGGGAACGTTGCAAA	0.123	0.222	0.268	0.397	0.612	0.12	0.237	0.617	0.803	1.15	-0.328	0.343	0.967	1.11	0.749	0.00497	0.777	-0.382	1.15	0.0382
TCTCGGAGCACACGAAAGGTCAGAGCTCGACATC	1.92	3.07	1.44	2.84	-0.493	3.39	0.926	1.94	1.5	1.49	0.786	0.883	-0.964	-0.475	2.57	3.52	-0.0353	4.12	0.999	3.45
TTATATAGGTAAAGGTGAAAGTCGAACGATATGA	1.14	1.34	0.121	1.2	0.294	4.2	6.76	6.26	4.77	6.33	5.88	6.52	3.04	2.82	2.08	0.997	0.227	1.74	0.54	1.88
CCTAGCAGGCCAATCTGGGTCCCTCAAGGCTTGA	-0.114	-0.609	-0.704	-0.838	-1.11	-0.178	-0.823	-0.653	-1.08	-0.919	1.13	0.925	-1.33	-1.81	-1.12	-0.641	-0.809	-0.522	-0.809	0.0212
